# Screening results deposited in PubChem BioAssay by National Center for Advancing Translational Sciences (NCATS).
# Hits are enriched below; roughly 8% of the tested compounds scored in any of these assays.
# KB-3-1 cytotox = KB-3-1 parental cell cytotoxicity. 400,000 tested, 1.4% active. Potency, µM (highest dose often 46.1 µM), usual class: cytotoxic. KB-3-1 viability, CellTiter-Glo ATP luminescence, 72 h; also: % is scaled to controls: 0 for no effect and ±100 for the full control effect; nearly all actives have a fitted effect of over 60% in size
#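 Luminescent ATP read-out (CellTiter-Glo) measures survival of drug-naive KB-3-1 cells after 72 h compound exposure at 37 °C. Titration series was screened from lowest to highest concentration, with DMSO vehicle plates as background controls.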
# SW480 rerep = induces DNA re-replication in SW480 colon adenocarcinoma cells. SW480 DNA re-replication, Hoechst DNA content imaging, 48 h. 340,000 tested, 1.8% active. Potency, µM (top dose mostly 46.1 µM), without a hit: top-dose re-replication activation, usual class: activators; also: % of control where 0% means no effect; nearly all actives have a fitted effect of over 55% in size
#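 Per well, 250 cells were exposed to pinned compound for 48 hr. Nuclear DNA was visualised with Hoechst (40 min, 37 C) and total object intensity recorded by fluorescence scanning.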
# HT1080 IDH1KD tx = toxicity to HT-1080 IDH1 knockdown cells (counter line); AID 686971; Potency, µM (top dose mostly 46.1 µM), for the others: top-dose activity, negative = toxicity, hits mostly cytotoxic; 360,000 tested, 2% active; HT-1080 IDH1 knockdown viability, ATP luminescence, 48 h;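 also: 0% = DMSO wells and -100% = cell-free medium wells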
#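 Cytotoxicity counter-line: IDH1KD HT-1080, 48 h, CellTiter-Glo. Curves classed by r2, magnitude and activity.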
# HT1080-NT tox = kills 2HG-producing HT-1080-NT fibrosarcoma cells. HT-1080-NT fibrosarcoma viability, CellTiter-Glo ATP luminescence, 48 h. Potency, µM (series often up to 46.1 µM), for inactives: at the top dose activity, negative = less viability, hits mostly cytotoxic. 360,000 tested, 1.6% active. AID 686970;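 also: NT is the 2HG producing partner of a matched IDH1 knockdown line; 0% = DMSO-treated cells and -100% = media-only wells without cells; nearly all actives have a fitted effect of over 55% in size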
#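 HT-1080-NT; 750 cells/well; 5% FBS RPMI; 48 h compound, 37 degrees C; CellTiter-Glo luminescence; curve fitting and curve-class assignment.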
# KB-V1 cytotox = kills drug-selected multidrug resistant KB-V1 cells; KB-V1 MDR cells viability, CellTiter-Glo, 72 h; Potency, µM (doses to about 46.1 µM), usual class: cytotoxic; 400,000 tested, 3.4% active; AID 1347076; also: % is scaled to controls: 0 for no effect and ±100 for the full control effect; nearly all actives have a fitted effect of over 60% in size
#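 Cytotoxicity via CellTiter-Glo luminescence after 72 h compound exposure at 37 degrees C. Cells: drug-selected KB-V1 line, DMEM phenol-red free plus 10% FBS. Compounds tested at multiple concentrations; normalized data fitted to concentration-effect curves.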
# MCF10A rereplic = induces DNA re-replication in MCF 10a normal breast cells; MCF 10A DNA re-replication, Hoechst nuclear intensity, 48 h; Potency, µM (doses to about 46.1 µM), without a hit: at the top dose activity, positive = re-replication, actives largely listed as activators; 350,000 tested, 2.9% active; also: % of control where 0% means no effect; nearly all actives have a fitted effect of over 50% in size
# * marks the source's active call; other numbers are inactive results; i = inactive; ? = inconclusive; . = not tested or not shown. Calls follow the shape of the dose curve; as a rule, active = well fitted curve in the direction sought with a large enough effect; inconclusive = small, poorly fitted or top-dose-only effect, or another doubt; inactive = no such curve, though single readings can be large; an effect the other way counts as inactive or inconclusive. Potency is read from the fitted curve at half-maximal effect.
SMILES,KB-3-1 cytotox,SW480 rerep,HT1080 IDH1KD tx,HT1080-NT tox,KB-V1 cytotox,MCF10A rereplic
CSc1nsc(/C=C/Nc2ccc(O)cc2C)c1C#N,i,23µM*,-21%,-13%,i,?
COc1ccc(S(=O)(=O)NCCc2sc(-c3cccnc3)nc2C)c(F)c1,i,.,.,.,?,.
O=C(Nc1ccc(Cl)c(Cl)c1)Nc1ccccc1C(=O)O,?,8%,?,?,15µM*,7%
N=C1/C(=C/c2cccs2)C(=O)N=C2SN=C(SCc3ccccc3)N12,?,-5%,-10%,-2%,23µM*,?
CN1C2=CC=CC=CC2=[N+](C)C12C=CC(=[N+]([O-])[O-])C=C2[N+](=O)[O-] (stereo not given),i,-5%,-5%,-7%,?,2%
CCCCn1nc(C(=O)N(C)CC(=O)Nc2ccc(F)c(F)c2F)ccc1=O,i,-6%,-7%,10%,15µM*,-6%
CCCCn1c(SCC(=O)c2ccc(OC)cc2OC)nc2cc(S(N)(=O)=O)ccc21,i,-4%,-3%,-6%,18µM*,4%
COc1ccc(NC(=O)Cc2coc3cc(C)ccc23)cc1S(=O)(=O)N1CCOCC1,i,1%,8%,2%,18µM*,15%
COc1ccccc1CNC(=O)c1ccccc1OC,i,-12%,4%,12%,?,9.2µM*
CCCc1nc2ccc(Cl)cn2c1Cc1ccccc1OC,?,.,?,?,i,.
COc1cccc(CN2C(=O)c3ccccc3C2C(=O)NCCc2ccccc2)c1 (stereo not given),i,.,.,.,i,.
O=C(C[n+]1cc(-c2ccccc2)n2c1CCC2)Nc1nc(-c2ccccc2)cs1,16µM*,-5%,-10%,0%,i,-6%
CCCc1nc2ccc(C)cn2c1Cc1ccccc1OC,i,.,18µM*,?,?,.
CCn1c(SCC(=O)Nc2nc(C)cs2)nnc1-c1ccncc1,i,-3%,8%,0%,i,7%
N=c1c(C(=O)NCCN2CCOCC2)cc2c(=O)n3ccccc3nc2n1CCCN1CCOCC1,i,0.65µM*,9%,7%,i,0.18µM*
O=C1Nc2ccccc2-n2nnnc2C1N1CCN(c2ccc(C(F)(F)F)cn2)CC1 (stereo not given),?,.,7%,13%,21µM*,.
O=C(CSc1cccc2cccnc12)OCC(=O)c1ccccc1,i,?,33µM*,29µM*,i,?
Cn1c(-c2ccccn2)[n+](C)c2ccccc21,i,24%,-3%,8%,i,3%
Cc1nc2scc(C)n2c(=O)c1S(=O)(=O)Nc1ccc(F)cc1,i,1%,-8%,-14%,i,-9%
CO[C@H]1C[C@@H]2CC[C@@H](C)[C@@](O)(O2)C(=O)C(=O)N2CCCC[C@H]2C(=O)O[C@H]([C@H](C)C[C@@H]2CC[C@@H](O)[C@H](OC)C2)CC(=O)[C@H](C)/C=C(\C)[C@@H](O)[C@@H](OC)C(=O)[C@H](C)C[C@H](C)/C=C/C=C/C=C/1C,?,?,.,.,i,?
CCOC(=O)c1c(CSc2nc(C)cc(C)c2C#N)n(C)c2cc(Br)c(OC(C)=O)cc12,?,1%,5%,?,?,5%
O=S(=O)(Nc1nc2ccccc2nc1Nc1ccc2c(c1)OCO2)c1ccccc1,i,2%,0%,2%,5.2µM*,9%
CC1CCCCC12NC(=O)N(CC(=O)N1CCN(C(=O)c3ccco3)CC1)C2=O (stereo not given),i,-9%,11%,16%,i,-2%
OC(COc1cccc2ccccc12)CN1CCN(c2ccccc2Cl)CC1 (stereo not given),i,?,?,?,i,18µM*
Cc1csc2nc(O)c(C(=O)NCCCN3CCCC3=O)c(=O)n12,i,-114%,0%,16%,18µM*,-2%
SMILES,KB-3-1 cytotox,SW480 rerep,HT1080 IDH1KD tx,HT1080-NT tox,KB-V1 cytotox,MCF10A rereplic
O=C(Cn1cnc2c(cnn2-c2ccc(F)cc2)c1=O)N1CCN(c2ccccc2F)CC1,i,1%,-6%,-5%,3.7µM*,0%
COc1ccc(CCNC(=O)CCCn2c(=O)c3ccccc3n(CC(=O)Nc3c(C)cc(C)cc3C)c2=O)cc1OC,i,.,.,.,?,.
CC(=O)c1cccc(NC(=O)c2cc(=O)[nH]c3ccc(S(=O)(=O)N4CCOCC4)cc23)c1,i,-1%,16%,5%,i,-1%
CNC(=O)C[C@H]1C(=O)N(c2ccc(OC)cc2)C[C@@H]1CSC,i,.,18%,11%,i,.
COc1ccc(-c2nc(CSCC(=O)NCc3ccccc3Cl)c(C)o2)cc1OC,i,.,.,.,i,.
CCN(CC)c1ccc(/C=C/C2=C3C=CC=CC3NC=C2)cc1 (stereo not given),?,.,.,.,i,.
COc1ccc(Oc2nc(C)cc(C)c2S(=O)(=O)c2ccc(C)cc2)cc1,i,-74%,-13%,7%,21µM*,10%
N#Cc1ccccc1CSc1nnc(-c2ccccc2)o1,i,.,.,.,?,.
CC(C)(C)c1ccc(C(=O)NCC(c2cccs2)S(=O)(=O)c2cccs2)cc1 (stereo not given),i,.,.,.,i,.
COc1ccc(OC)c(S(=O)(=O)Nc2ccc3c(c2)C(=O)OC3)c1,i,13%,21µM*,18µM*,i,10%
CCCn1c(Cc2ccccc2)n[nH]c1=S,i,4%,8%,4%,i,-4%
COc1ccc(OC)c2[nH]c(=O)c(CCNC(=O)c3ccc(S(=O)(=O)N4CCCCC4)cc3)cc12,i,-2%,3%,5%,8.2µM*,4%
C=Cc1ccc(Cn2c(C)c(C(=O)NCc3ccc(C#N)cc3)sc2=O)cc1,?,.,-27%,-13%,18µM*,.
Cc1cccc(-c2c3c(=O)n(C)c(=O)n(C)c3c3c(C)nc4ccccc4n23)c1,i,.,.,.,i,.
COc1ccc(CCNC(=O)c2cc3c(=O)n4cccc(C)c4nc3n(Cc3ccco3)c2=N)cc1OC,i,?,4%,-2%,i,?
CCc1nn(CC(=O)NCCc2ccc(OC)c(OC)c2)c(=O)c2cc3occc3n12,i,.,.,.,i,.
CN(C)c1ccc(-c2[nH][nH]c(=O)c2NC(=O)c2ccccn2)cc1,i,.,21µM*,?,i,.
CCn1c(C(=O)N2CCCC(C(=O)NCCCc3ccccc3)C2)cc2sccc21 (stereo not given),i,11%,-1%,5%,23µM*,?
CCc1cccc(NC(=O)c2ccc3c(c2)c(C)c(C)n3Cc2ccc(F)cc2)c1,i,.,.,.,i,.
N#Cc1c(NC(=O)CSc2ncn[nH]2)sc2c1CCCCC2,i,?,?,?,4.1µM*,-1%
O=C(Nc1ccc(Cl)c(Cl)c1)Nc1nc(-c2ccccc2)cs1,12µM*,27%,-19%,3%,6.5µM*,?
